# In PubChem BioAssay (EPA / NIEHS):
# Records with an inconclusive call do not appear. Activity calls are given as the source filed them. How the source made its calls: active means hit-call score of the fitted dose curve at least 0.9, where 1 is the maximum; inconclusive means response in the unintended direction; inactive means score below 0.9.
# Assays:
# [1] = TOX21_p53_BLA_p2_viability: Viability Assessment in the Tox21 HCT-116 p53 Agonism Beta-lactamase Assay, Phase 2 (AID 2283591);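 further: compound exposure lasted 16 h at 37 °C; actives lower the ATP signal meaning cytotoxicity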
# Procedure, shortened: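 HCT116 p53-bla cells, 4000/well, dosed after 5 h plating (217-fold dilution of DMSO stocks) and incubated 16 h at 37C. Viability taken as cellular ATP by CellTiter-Glo luminescence after 30 min RT; signal loss marks cytotoxicity.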
# [2] = molecular target: Cellular tumor antigen p53 (Homo sapiens) (UniProt P04637); assay: TOX21_p53_BLA_p2_ratio: Tox21 HCT-116 p53 Agonism Beta-lactamase Assay, Ratio, Phase 2 (AID 2283592)
# Sequence of Cellular tumor antigen p53 (Homo sapiens) (P04637 whole entry, looked up): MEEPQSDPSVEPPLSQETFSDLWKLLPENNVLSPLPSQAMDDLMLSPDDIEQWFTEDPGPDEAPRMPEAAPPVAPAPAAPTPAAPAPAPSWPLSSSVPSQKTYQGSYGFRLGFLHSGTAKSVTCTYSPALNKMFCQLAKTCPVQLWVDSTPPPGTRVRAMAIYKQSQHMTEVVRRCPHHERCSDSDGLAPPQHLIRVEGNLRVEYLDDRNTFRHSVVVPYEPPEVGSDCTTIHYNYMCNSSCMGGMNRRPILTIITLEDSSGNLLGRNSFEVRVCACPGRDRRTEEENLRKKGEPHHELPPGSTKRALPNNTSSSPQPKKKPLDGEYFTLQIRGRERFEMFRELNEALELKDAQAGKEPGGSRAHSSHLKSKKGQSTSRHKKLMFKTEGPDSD
# Procedure, shortened: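 Ratio endpoint: beta-lactamase cleavage of CCF4-AM, blue (460 nm) over green (530 nm). HCT116 reporter line; 16 h treatment, 37C; substrate 2 h RT.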
# [3] = TOX21_p53_BLA_p3_viability: Viability Assessment in the Tox21 HCT-116 p53 Agonism Beta-lactamase Assay, Phase 3 (AID 2283593);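 further: cells exposed to compound for 16 h before reading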
# Procedure, shortened: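 HCT116 cells, 4000/well, dosed 5 h after plating by pin transfer (217-fold dilution from DMSO stock) and incubated 16 h at 37C, 5% CO2. Viability read as ATP luminescence with CellTiter-Glo after 30 min at room temperature.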
# [4] = molecular target: Cellular tumor antigen p53 (Homo sapiens) (UniProt P04637); assay: TOX21_p53_BLA_p3_ratio: Tox21 HCT-116 p53 Agonism Beta-lactamase Assay, Ratio, Phase 3 (AID 2283596)
# Procedure, shortened: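 Cells were seeded at 4000/well, rested 5 h at 37C, then dosed with DMSO compound solutions (217-fold dilution) for 16 h. CCF4-AM substrate was loaded for 2 h at room temperature, and the 460/530 nm emission ratio was fitted for gain of signal versus DMSO.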
# [5] = TOX21_p53_BLA_p4_viability: Viability Assessment in the Tox21 HCT-116 p53 Agonism Beta-lactamase Assay, Phase 4 (AID 2283597);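 further: hits lower the luminescence signal meaning cytotoxicity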
# Procedure, shortened: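 Cytotoxicity was inferred from loss of CellTiter-Glo luminescence. HCT116 cells had been dosed with compounds after 5 h plating, incubated 16 h at 37C and 5% CO2, and exposed to the CCF4-AM substrate for 2 h.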
# [6] = molecular target: Cellular tumor antigen p53 (Homo sapiens) (UniProt P04637); assay: TOX21_p53_BLA_p5_ratio: Tox21 HCT-116 p53 Agonism Beta-lactamase Assay, Ratio, Phase 5 (AID 2283599)
# Procedure, shortened: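 HCT-116 p53-bla cells (4000/well) plated 5 h, dosed with compound (217-fold DMSO dilution) for 16 h at 37 C; CCF4-AM substrate 2 h at room temperature. Activity is the 460/530 nm emission ratio (405 nm excitation), fitted in gain-of-signal direction versus DMSO.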
# [7] = molecular target: Cellular tumor antigen p53 (Homo sapiens) (UniProt P04637); assay: TOX21_p53_BLA_p4_ratio: Tox21 HCT-116 p53 Agonism Beta-lactamase Assay, Ratio, Phase 4 (AID 2283601)
# Procedure, shortened: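 HCT-116 p53 beta-lactamase reporter cells (4000/well) preincubated 5 h, then compound (217-fold dilution of DMSO stock) for 16 h at 37C. CCF4-AM substrate added 2 h at room temperature; 460/530 nm emission ratio fitted upward versus DMSO.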
# [8] = TOX21_p53_BLA_p5_viability: Viability Assessment in the Tox21 HCT-116 p53 Agonism Beta-lactamase Assay, Phase 5 (AID 2283600)
# Procedure, shortened: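 Luciferase-coupled ATP quantitation of cells treated for 16 h (37C, 5% CO2) with test chemicals delivered in DMSO via a 217-fold dilution; 4000 cells/well; reagent incubated 30 min at room temperature before luminescence reading.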
# [9] = molecular target: Thyroid hormone receptor alpha (Rattus norvegicus) + Thyroid hormone receptor beta (Rattus norvegicus) (UniProt P18113+P63059); assay: TOX21_TR_LUC_GH3_Antagonist_Followup: Tox21 GH3 Thyroid Hormone Receptor Antagonism Luciferase Follow-Up Assay (AID 2283942)
# Procedure, shortened: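 Luminescence read-out (ONE-Glo, 30 min at room temperature) in GH3 reporter cells challenged with 1.0 nM T3 final. Compounds ran at 92 uM to 5nM over 15 concentrations for 24 h; DMSO served as negative control and baseline.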
# THRA (gene 7067) = THRA (gene 7067) (UniProt P10827); assay: TOX21_TRA_COA_Antagonist_Followup_ratio: Tox21 Thyroid Hormone Receptor alpha Antagonism through Coactivator Recruitment Follow-Up Assay, Ratio (AID 2283953)
# Sequence of THRA (gene 7067) (P10827 whole entry, looked up, the tested form may be a part): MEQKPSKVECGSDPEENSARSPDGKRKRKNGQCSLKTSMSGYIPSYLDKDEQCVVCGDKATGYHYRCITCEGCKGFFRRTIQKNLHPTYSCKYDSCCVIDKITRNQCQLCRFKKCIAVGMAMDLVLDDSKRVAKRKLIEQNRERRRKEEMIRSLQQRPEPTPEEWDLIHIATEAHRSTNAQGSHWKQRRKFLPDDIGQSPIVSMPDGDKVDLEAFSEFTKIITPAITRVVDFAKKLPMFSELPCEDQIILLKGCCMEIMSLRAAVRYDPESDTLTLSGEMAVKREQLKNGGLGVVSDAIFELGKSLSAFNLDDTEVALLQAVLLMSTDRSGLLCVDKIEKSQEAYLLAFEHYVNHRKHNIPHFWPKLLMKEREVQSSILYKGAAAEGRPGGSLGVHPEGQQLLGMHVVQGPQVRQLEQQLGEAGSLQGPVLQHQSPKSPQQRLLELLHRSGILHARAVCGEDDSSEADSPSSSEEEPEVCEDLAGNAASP
# Procedure, shortened: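 GST-TRα LBD 2.5 nM, BSA 0.10%, + cpd; then FITC-SRC-2 peptide 200 nM + Tb-anti-GST Ab 2 nM. TR-FRET ratio 520/495 nm. Norm: DMSO = 0%, T3 = 100%.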
# THRB (gene 7068) [10] = molecular target: THRB (gene 7068) (UniProt P10828); assay: TOX21_TRB_BLA_Antagonist_Followup_ratio: Tox21 Thyroid Hormone Receptor beta Antagonism Beta-lactamase (BLA) Follow-Up Assay, Ratio (AID 2283958)
# Sequence of THRB (gene 7068) (P10828 whole entry, looked up, the tested form may be a part): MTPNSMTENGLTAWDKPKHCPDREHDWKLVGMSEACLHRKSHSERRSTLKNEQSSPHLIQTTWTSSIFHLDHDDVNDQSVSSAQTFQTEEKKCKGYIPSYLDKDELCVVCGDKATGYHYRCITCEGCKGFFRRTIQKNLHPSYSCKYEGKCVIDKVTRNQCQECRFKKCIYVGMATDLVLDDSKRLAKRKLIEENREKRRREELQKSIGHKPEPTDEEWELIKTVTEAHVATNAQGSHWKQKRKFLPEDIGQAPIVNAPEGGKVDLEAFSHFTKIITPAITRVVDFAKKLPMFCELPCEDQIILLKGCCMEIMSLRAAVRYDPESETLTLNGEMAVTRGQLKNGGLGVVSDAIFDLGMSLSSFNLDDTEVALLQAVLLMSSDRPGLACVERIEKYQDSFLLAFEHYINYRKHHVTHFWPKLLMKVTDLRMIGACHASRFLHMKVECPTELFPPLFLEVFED
# Procedure, shortened: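 Cells were plated and allowed to attach for 5 h, then dosed with compounds in DMSO at 11 concentrations for 18 h at 37C. Beta-lactamase reporter activity was measured via CCF4-AM FRET as the 460:530 nm ratio.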
# [11] = TOX21_TRB_BLA_Antagonist_Followup_viability: Viability Assessment in the Tox21 Thyroid Hormone Receptor beta Antagonism Beta-lactamase (BLA) Follow-Up Assay (AID 2283961)
# Procedure, shortened: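 HEK293T cells stably expressing GAL4-DBD/human TRβ-LBD with UAS-bla reporter, 3,000 cells/well in phenol red-free DMEM, 2% charcoal-stripped FBS. Compounds at 11 concentrations in triplicate, 18 h at 37C/5% CO2; viability by CellTiter-Glo luminescence after 30 min at room temperature.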
# THRB (gene 7068) [12] = molecular target: THRB (gene 7068) (UniProt P10828); assay: TOX21_TRB_COA_Antagonist_Followup_ratio: Tox21 Thyroid Hormone Receptor beta Antagonism through Coactivator Recruitment Follow-Up Assay, Ratio (AID 2283967)
# Procedure, shortened: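 GST-TRb LBD 5.0 nM + 0.10% BSA, compound added; fluorescein-SRC-2 peptide 200 nM, Tb-anti-GST Ab 2 nM. TR-FRET, ex 340 / em 520:495 ratio. Norm: DMSO 0%, T3 100%.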
# [13] = molecular target: Retinoic acid receptor RXR-alpha (Homo sapiens) (UniProt P19793); assay: TOX21_TR_RXR_BLA_Antagonist_Followup_ratio: Tox21 Thyroid Hormone Receptor beta Retinoid X Receptor alpha (RXRa) Antagonism Beta-lactamase (BLA) Follow-Up Assay, Ratio (AID 2283972)
# Sequence of Retinoic acid receptor RXR-alpha (Homo sapiens) (P19793 whole entry, looked up): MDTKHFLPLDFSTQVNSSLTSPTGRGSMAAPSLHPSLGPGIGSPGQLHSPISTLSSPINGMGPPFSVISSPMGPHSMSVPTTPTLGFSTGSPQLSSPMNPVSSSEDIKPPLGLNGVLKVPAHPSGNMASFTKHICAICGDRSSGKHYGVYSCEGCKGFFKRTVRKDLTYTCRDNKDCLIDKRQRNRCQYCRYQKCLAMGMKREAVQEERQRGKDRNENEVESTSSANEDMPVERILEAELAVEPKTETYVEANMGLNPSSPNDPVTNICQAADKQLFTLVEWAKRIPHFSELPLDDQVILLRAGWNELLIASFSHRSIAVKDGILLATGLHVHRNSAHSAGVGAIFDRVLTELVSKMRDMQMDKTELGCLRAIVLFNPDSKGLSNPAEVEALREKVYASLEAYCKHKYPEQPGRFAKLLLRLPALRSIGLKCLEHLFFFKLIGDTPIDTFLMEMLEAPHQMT
# Procedure, shortened: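 RXRa-UAS-bla HEK293T cells in phenol red-free DMEM with 2% charcoal-stripped FBS; compounds at 11 concentrations in triplicate, 16 h at 37C. LiveBLAzer FRET-B/CCF4-AM substrate 2 h at room temperature; read as 460:530 nm ratio versus DMSO.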
# [14] = TOX21_TR_RXR_BLA_Antagonist_Followup_viability: Viability Assessment in the Tox21 Thyroid Hormone Receptor beta Retinoid X Receptor alpha (RXRa) Antagonism Beta-lactamase (BLA) Follow-Up Assay (AID 2283979)
# Procedure, shortened: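 RXRa-bla HEK293T cells (2,500/well, phenol red-free DMEM, 2% charcoal-stripped FBS) were attached 5 h, then exposed to compounds at 11 concentrations in triplicate for 16 h at 37C. Viability measured by CellTiter-Glo ATP luminescence, bidirectional fitting versus DMSO.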
# PGR (gene 5241) [15] = molecular target: PGR (gene 5241) (UniProt P06401); assay: TOX21_PR_BLA_Followup_Antagonist_ratio: Tox21 HEK293 Progesterone Receptor (PR) Antagonism Beta-lactamase Follow-Up Assay, Ratio (AID 2283934);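 further: PR-UAS-bla HEK293T cells stimulated with 1 nM R5020 agonist for 16 hr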
# Sequence of PGR (gene 5241) (P06401 whole entry, looked up): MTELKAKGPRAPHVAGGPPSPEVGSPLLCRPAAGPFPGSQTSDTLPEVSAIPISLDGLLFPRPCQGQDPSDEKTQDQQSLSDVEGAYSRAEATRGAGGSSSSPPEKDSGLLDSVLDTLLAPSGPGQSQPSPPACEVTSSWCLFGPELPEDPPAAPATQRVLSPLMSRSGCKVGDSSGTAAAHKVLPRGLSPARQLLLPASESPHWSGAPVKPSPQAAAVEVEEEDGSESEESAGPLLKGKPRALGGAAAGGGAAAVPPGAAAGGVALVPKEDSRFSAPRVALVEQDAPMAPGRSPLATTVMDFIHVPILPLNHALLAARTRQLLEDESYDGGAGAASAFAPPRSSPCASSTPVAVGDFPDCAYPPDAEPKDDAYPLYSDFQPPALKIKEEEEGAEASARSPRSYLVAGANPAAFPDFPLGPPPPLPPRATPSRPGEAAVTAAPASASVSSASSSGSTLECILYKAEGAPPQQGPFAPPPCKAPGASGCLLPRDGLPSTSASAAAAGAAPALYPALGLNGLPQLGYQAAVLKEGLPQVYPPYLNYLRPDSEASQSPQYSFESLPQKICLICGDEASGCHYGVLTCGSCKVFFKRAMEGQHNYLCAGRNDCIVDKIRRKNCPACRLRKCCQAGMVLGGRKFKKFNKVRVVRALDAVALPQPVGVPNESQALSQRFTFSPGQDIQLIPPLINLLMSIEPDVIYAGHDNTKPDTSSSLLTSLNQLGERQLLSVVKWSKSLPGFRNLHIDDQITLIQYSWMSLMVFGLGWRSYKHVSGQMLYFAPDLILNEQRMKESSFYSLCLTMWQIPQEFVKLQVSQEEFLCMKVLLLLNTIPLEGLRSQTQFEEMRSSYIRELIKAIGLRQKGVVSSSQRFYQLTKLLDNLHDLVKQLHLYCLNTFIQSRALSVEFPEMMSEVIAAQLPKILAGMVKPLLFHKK
# Procedure, shortened: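 Cells are plated, rested 6 hr, then dosed with test compound in DMSO and challenged with 1 nM promegestone. After 16 hr incubation, substrate loading for 2 h at room temperature precedes fluorescence reading; viability is measured in the same wells.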
# [16] = TOX21_PR_BLA_Followup_Agonist_viability: Viability Assessment in the Tox21 HEK293 Progesterone Receptor (PR) Agonism Beta-lactamase Follow-Up Assay (AID 2283935);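 further: signal loss means lower viability so actives are cytotoxic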
# Procedure, shortened: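 Cells were plated in medium with 2% charcoal-stripped FBS and rested 6 hr. Compounds in DMSO were then added for 16 hr at 37C, followed by the FRET substrate step and CellTiter-Glo luminescence after 30 min.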
# [17] = TOX21_PR_BLA_Followup_Antagonist_viability: Viability Assessment in the Tox21 HEK293 Progesterone Receptor (PR) Antagonism Beta-lactamase Follow-Up Assay (AID 2283936);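 further: cells exposed to compound with R5020 agonist for 16 h; hits lower the luminescence signal meaning cytotoxicity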
# Procedure, shortened: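 PR-UAS-bla HEK293T cells in medium with 2% charcoal-stripped FBS were treated with compounds plus R5020 for 16 hr at 37C. After the beta-lactamase read, CellTiter-Glo was added to the same wells and luminescence read after 30 min at room temperature.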
# PGR (gene 5241) [18] = molecular target: PGR (gene 5241) (UniProt P06401); assay: TOX21_PR_LUC_Followup_Antagonist: Tox21 HEK293 Progesterone Receptor (PR) Antagonism Luciferase Follow-Up Assay (AID 2283938);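 further: curve fitted upward as signal gain over DMSO baseline despite antagonist label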
# Procedure, shortened: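 HEK293-PR-A-luc cells were precultured 5 days in medium with 10% charcoal-stripped FBS, seeded 3,000/well, then exposed to compounds in DMSO for 16 h at 37C. Luciferase was read by ONE-Glo luminescence after 30 min at room temperature.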
# [19] = TOX21_PR_LUC_Followup_Antagonist_viability: Viability Assessment in the Tox21 HEK293 Progesterone Receptor (PR) Antagonism Luciferase Follow-Up Assay (AID 2283940)
# Procedure, shortened: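 HEK293-PR-A-luc, 3,000 cells/well; 5 h at 37C/0% CO2; compound pin transfer; 16 h incubation; CellTiter-Glo ATP luminescence, signal loss = cytotoxicity.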
smiles,measurement,setting,value
CCc1cccc(N(C)C(N)=Nc2cccc3ccccc23)c1,outcome,[1],inactive
same,outcome,[2],inactive
same,outcome,[3],inactive
same,outcome,[4],inactive
same,outcome,[5],inactive
same,outcome,[6],inactive
same,outcome,[7],inactive
CN1C[C@H](C(=O)N[C@]2(C)O[C@@]3(O)[C@@H]4CCCN4C(=O)[C@H](Cc4ccccc4)N3C2=O)C[C@@H]2c3cccc4[nH]cc(c34)C[C@H]21,outcome,[1],inactive
same,outcome,[2],inactive
same,outcome,[3],inactive
same,outcome,[4],inactive
same,outcome,[5],inactive
same,outcome,[6],inactive
same,outcome,[7],inactive
CNC(=O)c1ccccc1Sc1ccc2c(/C=C/c3ccccn3)n[nH]c2c1,outcome,[1],inactive
same,AC50,[2],0.922 µM (active)
same,outcome,[3],inactive
same,AC50,[4],1.02 µM (active)
same,outcome,[5],inactive
same,AC50,[6],894 nM (active)
same,AC50,[7],0.738 µM (active)
O=C(CO)[C@@H](O)[C@H](O)[C@@H](O)C(=O)O,outcome,[1],inactive
same,outcome,[2],inactive
same,outcome,[3],inactive
same,outcome,[4],inactive
same,outcome,[5],inactive
same,outcome,[6],inactive
same,outcome,[7],inactive
O=C(O)CCc1nc2ccccc2[nH]1,outcome,[1],inactive
same,outcome,[2],inactive
same,outcome,[3],inactive
same,outcome,[4],inactive
same,outcome,[5],inactive
same,outcome,[6],inactive
same,outcome,[7],inactive
CNCCCCOc1ccccc1Cc1ccccc1,outcome,[1],inactive
same,outcome,[2],inactive
same,outcome,[3],inactive
same,outcome,[4],inactive
same,AC50,[5],36.4 µM (active)
same,outcome,[8],inactive
COc1ccc2nc(NC(=O)Nc3ccccc3)sc2c1,outcome,[1],inactive
same,outcome,[2],inactive
same,outcome,[3],inactive
same,outcome,[4],inactive
same,outcome,[5],inactive
same,outcome,[6],inactive
same,outcome,[7],inactive
same,outcome,[9],inactive
same,outcome,THRA (gene 7067),inactive
same,outcome,THRB (gene 7068) [10],inactive
same,outcome,[11],inactive
same,outcome,THRB (gene 7068) [12],inactive
same,outcome,[13],inactive
same,outcome,[14],inactive
CCC(Oc1ccccc1)C(=O)N[C@@H]1C(=O)N2[C@@H]1SC(C)(C)[C@@H]2C(=O)O (stereo partly drawn),outcome,[1],inactive
same,outcome,[2],inactive
same,outcome,[3],inactive
same,outcome,[4],inactive
same,outcome,[5],inactive
same,outcome,[6],inactive
same,outcome,[7],inactive
COc1cc2c(cc1OC)-c1cc3ccc(OC)c(OC)c3c[n+]1CC2,outcome,[1],inactive
same,outcome,[2],inactive
same,outcome,[3],inactive
same,outcome,[4],inactive
same,outcome,[5],inactive
same,outcome,[8],inactive
Cc1ccc(NC(=O)c2ccc(CN3CCN(C)CC3)cc2)cc1Nc1nccc(-c2cccnc2)n1,outcome,[1],inactive
same,outcome,[2],inactive
same,outcome,[3],inactive
same,outcome,[4],inactive
same,outcome,[5],inactive
same,outcome,[6],inactive
same,outcome,[7],inactive
C#C[C@]1(O)CC[C@H]2[C@@H]3CCc4cc(OC5CCCC5)ccc4[C@H]3CC[C@@]21C,outcome,[1],inactive
same,outcome,[2],inactive
same,outcome,[3],inactive
same,outcome,[4],inactive
same,outcome,[5],inactive
same,outcome,[6],inactive
same,AC50,PGR (gene 5241) [15],13.6 µM (active)
same,outcome,[16],inactive
same,outcome,[17],inactive
same,AC50,PGR (gene 5241) [18],16.2 µM (active)
same,outcome,[19],inactive
Cc1ccc2c(Br)cc(Br)c(O)c2n1,outcome,[1],inactive
same,AC50,[2],40.4 µM (active)
same,outcome,[3],inactive
same,outcome,[4],inactive
same,AC50,[5],16.8 µM (active)
same,outcome,[6],inactive
same,AC50,[7],43 µM (active)
